In the library only some 21% were active in any assay of this set; here they are far more common.
Shiga toxin inh: inhibitors of Shiga toxin in Vero cells | 9.2% of 290,000 active | inhibition, % at 38.7 µM | AID 2315 | Vero cells, Shiga toxin protein synthesis inhibition reporter; in the data active = inhibition mostly above about 28%, no sharp cut-off; inactive = mostly below about 43%
HCMV inh: blocks human cytomegalovirus replication; HFF cells, HCMV-luciferase reporter, 72 h; hits give low values; activity change, negative = inhibition, % at 57.5 µM; 4.5% of 410,000 active; in the data active = activity change below about -60%; inconclusive = no clear call, values can overlap the other calls; inactive = above about -39%
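Cell-based, HFFs, 1000 cells/well, 16 h 37C; cpds in DMSO + HCMV-luc, MOI 1 PFU/cell; 72 h 37C; OneGlo luminescence after 5 min RT; norm. to buffer vs Salinomycin 10uM.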
Pf growth 96h: P. falciparum growth inhibition at 96 hour, primary screen for plastid delayed-death inhibitors; P. falciparum luciferase reporter growth, 96 h; Potency, µM (titrated, usually from 28.7 µM), actives largely listed as inhibitors; 6.9% of 320,000 active
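P. falciparum expressing integrated firefly luciferase, in erythrocytes at 2% hematocrit, 0.05% parasitemia, incubated with compounds 96 h at 37 C, 5% CO2. Growth inhibition read as loss of luminescence; two-generation exposure targets delayed-death apicoplast inhibitors.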
CHX counter: affects cycloheximide protein synthesis inhibition readout, counter-screen; cell reporter, cycloheximide protein synthesis inhibition counterscreen; max response, %; 12% of 300,000 active; in the data active = max response mostly above about 13%, no sharp cut-off; inactive = mostly below about 14%; note: read at 38.3 µM for the half of the compounds with a filed dose
Pf growth 48h: inhibits P. falciparum growth in the first generation, 48 h | P. falciparum luciferase growth in erythrocytes, 48 h | Potency, µM (series often up to 28.7 µM), most hits filed as inhibitors | 5.9% of 310,000 active | AID 504832
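Luciferase-expressing P. falciparum in infected erythrocytes (2% hematocrit, 0.1% parasitemia final) in RPMI 1640/0.5% Albumax were exposed to compound for 48 hours at 37 C, 5% CO2; growth read as luminescence.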
HCV inh: blocks hepatitis C virus. 3.4% of 340,000 active. Potency, µM (titrated, usually from 41.8 µM), usual class: inhibitors. Huh7.5.1 HCVcc-Cre infection, luciferase reporter, 44 h
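Infectious HCVcc-Cre (~0.5 moi) was added to cells just after compound, with cells seeded 4 h earlier at 1,000 per well. Luciferase activity after 44 h culture reported infection; substrate was incubated 15 min at room temperature before reading.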
Numbers stand for hits; [ ] = remark or other dose. Unless noted, calls come from the whole dose curve; as a rule, active = well fitted inhibition curve with a large enough effect; inconclusive = small, poorly fitted or top-dose-only effect, or another doubt; inactive = no such curve, though single readings can be large or run the other way.

N/C(=N\OC(=O)Nc1ccccc1)c1ncc(C(F)(F)F)cc1Cl was read as Shiga toxin inh 53, HCMV inh inactive, Pf growth 96h inactive, CHX counter 20 and HCV inh inactive.
For CC(C)(C)n1nc(C2CC2)cc1NC(=O)Nc1ccccc1 the results were HCMV inh inactive.
Screening O=C(Nc1sc2c(c1C(=O)O)CCC2)C(=O)N1CCOCC1 returned Shiga toxin inh inactive, HCMV inh inactive, Pf growth 96h inconclusive, CHX counter inactive, Pf growth 48h inactive and HCV inh inconclusive.
Screening COCCNC(=O)c1nc2ccccc2s1 returned Shiga toxin inh 44, HCMV inh inactive, Pf growth 96h inactive, CHX counter inactive, Pf growth 48h inactive and HCV inh inactive.
`O=C(NCCS(=O)(=O)NCC1CCCO1)c1ccccc1` (stereo not drawn) gave HCMV inh inactive, Pf growth 96h inactive, Pf growth 48h inactive and HCV inh inactive[8.37 µM].
`O=c1c(-c2ccc(O)cc2)coc2cc(O)ccc12` gave HCMV inh inactive and HCV inh inactive.
For O=C(Nc1ccc(Cl)c(C(F)(F)F)c1)[C@@H]1CC=C[C@@H]2CCN(Cc3ccc(Cl)c(Cl)c3)C(=O)[C@@H]21 the results were HCMV inh inactive and HCV inh inactive.
Screening Cc1cccc(C)c1NC(=O)C(C1CC1)n1c(=O)c(-c2cc3ccccc3[nH]2)nc2ccccc21 (stereo not drawn) returned HCMV inh inactive.
`COc1ccc(Br)cc1CNC(=O)Cc1cccs1` gave Shiga toxin inh inactive, HCMV inh inactive, Pf growth 96h inactive, CHX counter 21, Pf growth 48h inactive and HCV inh inactive.
For CCCOC(=O)c1ccc(Nc2c(C(=O)OCC)cnc3c(C)cc(Cl)cc23)cc1 the results were HCMV inh inactive.
For Cc1ccc(CNC(=O)CCc2nc(-c3cccs3)no2)cc1 the results were Shiga toxin inh inactive, HCMV inh -75, Pf growth 96h inconclusive, CHX counter inactive and HCV inh inactive.
`COCC1CCN(C(=O)c2cc(COc3ccc(-n4cncn4)cc3)on2)CC1` gave Shiga toxin inh inactive, HCMV inh inactive, Pf growth 96h inconclusive, CHX counter inactive, Pf growth 48h inactive and HCV inh inactive.
Screening COCCn1c(CCC(=O)Nc2ccc(C)c(Cl)c2)nc2cccnc21 returned HCMV inh inactive.
For C[C@H](CO)NC(=O)c1nc[nH]c1C(=O)N[C@H](C)c1ccccc1 the results were HCMV inh inactive.
CN1/C(=C\C(=O)CSc2nnc(N)s2)C(C)(C)c2ccccc21 was read as Shiga toxin inh inactive, HCMV inh inconclusive, Pf growth 96h inactive, CHX counter inactive, Pf growth 48h inactive and HCV inh inactive.
`C#CCOCCOCCOCCNc1nc(N2CCN(C(=O)CCCCCCCCCCNC(=O)Cn3cc(C[C@@H](C)O)nn3)CC2)nc(N2CCN(C(=O)CCCCCCCCCCNC(=O)[C@@H]([C@H](C)O)n3cc(C)nn3)CC2)n1` gave Pf growth 96h 0.083µM, Pf growth 48h 0.074µM and HCV inh inconclusive.
Screening Cc1cccc(-n2cc(CN(C)Cc3nccn3C)c(-c3cccc(F)c3)n2)c1 returned Shiga toxin inh inactive, HCMV inh inactive, Pf growth 96h inactive, CHX counter inactive, Pf growth 48h inconclusive and HCV inh inconclusive.
For C=CCN1CC(O)=C(c2ccccc2)C1=N the results were Shiga toxin inh inactive, HCMV inh -69, Pf growth 96h inactive, CHX counter inactive, Pf growth 48h inactive and HCV inh inactive.
For CC(C)CCNC(=O)C1CCN(S(=O)(=O)c2ccc(-n3cnnn3)cc2)CC1 the results were Shiga toxin inh inactive, HCMV inh inactive, Pf growth 96h inactive, CHX counter inactive, Pf growth 48h inactive and HCV inh inactive.
O=C(COc1ccccc1-c1ccccc1)N/N=C/c1ccc2ccccc2c1 was read as Shiga toxin inh inactive, HCMV inh -100.3, Pf growth 96h 2.33µM, CHX counter inactive, Pf growth 48h inactive and HCV inh inconclusive.
`CCOC(=O)c1c(-c2ccc(C)cc2)csc1NC(=O)C1CCCO1` (stereo not drawn) gave Shiga toxin inh inactive, HCMV inh inactive, Pf growth 96h 9.28µM, CHX counter inactive, Pf growth 48h inconclusive and HCV inh 11.2µM.
COc1ccc(Cc2nc(-c3cccs3)no2)cc1OC was read as Shiga toxin inh inactive, HCMV inh inactive, Pf growth 96h inactive, CHX counter 23.7 and HCV inh inconclusive.
For CCOc1ccc(C2C(C(=O)c3ccco3)=C(O)C(=O)N2CCCn2ccnc2)cc1OC (stereo not drawn) the results were Shiga toxin inh inactive, HCMV inh inactive, Pf growth 96h inactive, CHX counter 16, Pf growth 48h inactive and HCV inh inactive.
CC1=[N+](C)c2ccc3ccccc3c2C1(C)C was read as Shiga toxin inh inactive, HCMV inh -84, Pf growth 96h 12µM, CHX counter inactive, Pf growth 48h inconclusive and HCV inh inconclusive.
Screening Cc1cc(Nc2ccc(C)c(Cl)c2)n2nc(-c3ccccc3)nc2n1 returned HCMV inh inactive.
`CCOc1ccc2oc(C(=O)NCc3nc4ccccc4[nH]3)c(C)c2c1` gave Shiga toxin inh inactive, HCMV inh inactive, Pf growth 96h inconclusive, CHX counter inactive, Pf growth 48h inactive and HCV inh inactive.
`Cc1cccc(N2CCN(C(=O)CNC(=O)Cc3ccccc3)CC2)c1C` gave HCMV inh inactive and HCV inh inconclusive.
COc1ccc(-n2cc(CNCCc3cnc[nH]3)c(-c3cccc(F)c3)n2)cc1 was read as Shiga toxin inh inactive, HCMV inh inactive, Pf growth 96h inconclusive, CHX counter 40.7, Pf growth 48h 1.65µM and HCV inh inconclusive.
For CNS(=O)(=O)c1cn(CC(=O)Nc2ccc(OC)c(Cl)c2)cc1S(=O)(=O)NC the results were HCMV inh inactive.
For COc1cc(/C=N/Nc2cc(C)nc(NS(=O)(=O)c3ccc(C)cc3)n2)ccc1O the results were Shiga toxin inh inactive, HCMV inh inactive, Pf growth 96h inactive, CHX counter inactive, Pf growth 48h inactive and HCV inh inactive.
For COc1cc(Nc2cc3c(cn2)cc(-c2cccnc2)n3C)cc(C(F)(F)F)c1 the results were HCMV inh inactive.

Screens as filed in PubChem.
